# According to PubChem BioAssay:
# Activity calls are given as the source filed them. Unless noted, the rule behind the calls is not given here.
# Experiments:
# [1] = Plasmodium falciparum growth inhibition, primary screen, strain 3D7, DAPI fluorescence, 100 nL (AID 1184);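 note: parasites grown inside human red blood cells in medium with human serum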; settings: P. falciparum 3D7 growth, 3 d, higher = more signal
# [2] = target: Homeobox protein Hox-A13 (Mus musculus) (UniProt Q62424); experiment: inhibitors of HoxA13-DNA binding, primary screen, biochemical, fluorescence polarization, labeled oligonucleotide (AID 1185); settings: 15 min, higher = more signal, called active from +8 up or from −8 down
# [3] = inhibitors of hydroxyurea-induced Chk1 phosphorylation, primary screen, imaging, HeLa, phospho-Chk1 antibody, percent positive cells (AID 1186); settings: hydroxyurea-induced phospho-Chk1 immunofluorescence imaging, higher = more signal
# [4] = inhibitors of hydroxyurea-induced Chk1 phosphorylation, primary screen, imaging, HeLa, phospho-Chk1 nuclear intensity (AID 1187); settings: hydroxyurea-induced phospho-Chk1 immunofluorescence imaging, higher = more signal; note: test concentration not given here
# Homeobox protein Hox-A13 (Mus musculus), sequence (Q62424 whole entry, looked up): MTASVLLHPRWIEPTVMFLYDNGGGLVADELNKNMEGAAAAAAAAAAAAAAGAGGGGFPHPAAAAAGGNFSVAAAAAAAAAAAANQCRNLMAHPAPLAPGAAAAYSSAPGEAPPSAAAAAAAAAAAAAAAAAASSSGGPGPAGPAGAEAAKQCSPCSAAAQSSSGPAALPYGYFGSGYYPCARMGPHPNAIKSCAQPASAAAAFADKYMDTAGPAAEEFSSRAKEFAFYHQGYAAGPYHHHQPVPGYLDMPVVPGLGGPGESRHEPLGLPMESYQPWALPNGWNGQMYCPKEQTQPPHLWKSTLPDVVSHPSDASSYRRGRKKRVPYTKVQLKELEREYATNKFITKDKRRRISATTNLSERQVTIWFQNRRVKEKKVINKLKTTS
SMILES,z-score [1],z-score [2],z-score [3],z-score [4]
CCOC(=O)C[C@H]1[C@H](OC(=O)Cc2ccc3c(c2)OCO3)[C@@H](NC(=O)c2ccc3ccccc3c2)c2cc(OCCCO)ccc2N1C(=O)c1ccc2ccccc2n1,-1.29,-2.66 (inactive),-0.926 (inactive),-0.612 (inactive)
COCCCNC(=O)[C@@]1(Cc2ccccc2CN=[N+]=[N-])COC(c2ccc(OCCCO)cc2)=N1,-2.1,-4.83 (inactive),-0.742 (inactive),-0.73 (inactive)
CCOC(=O)C[C@H]1[C@H](OC(=O)c2ccc(-c3ccccc3)cc2)[C@@H](NC(=O)C2CCCCC2)c2cc(OCCCO)ccc2N1C(=O)c1ccc2ccccc2n1,-0.915,-0.844 (inactive),-0.807 (inactive),-0.479 (inactive)
C=C(/C(=C/C[C@H](OC(=O)c1ccncc1)c1cccc(OCCO)c1)c1cc(C(=O)OC)ccc1OC)C(C)C,-2.77,-2.91 (inactive),-1.09 (inactive),-1.36 (inactive)
CCCNC(=O)[C@@H]1c2ccccc2C(=O)N(Cc2cc(C(F)(F)F)cc(C(F)(F)F)c2)[C@H]1c1ccc(CO)cc1,-1.64,-1.94 (inactive),-0.319 (inactive),0.0789 (inactive)
Cc1ccc(S[C@]2(C(=O)NCC(C)C)CC(=O)N(C(C)C)[C@@H]2c2ccc(CO)cc2)cc1,-1.79,1.8 (inactive),-0.273 (inactive),-0.0385 (inactive)
CC(C)C(CO)N1C(=O)[C@@H]2C3C(=O)OCCC/C=C\[C@H]3OC23C=CCN(C(C)C)C(=O)[C@@H]13 (some centres not stated),0.0709,-4.01 (inactive),-1.29 (inactive),-1.14 (inactive)
NC(=O)NCC#Cc1ccc2c(c1)[C@]1(C(=O)N2)[C@H](c2ccc(OCCO)cc2)N2[C@H](c3ccccc3)[C@H](c3ccccc3)OC(=O)[C@H]2[C@@H]1C(=O)Nc1nc2ccccc2s1,-0.745,0.706 (inactive),0.0953 (inactive),0.219 (inactive)
O=C(NO)[C@]1(Cc2ccccc2)N=C(c2ccc(OCCCO)cc2)O[C@@H]1c1ccccc1,-1.26,-5.15 (inactive),-0.593 (inactive),-0.0319 (inactive)
CCN(CC)c1ccc(N2CC=CC34O[C@@H]5C=CCOC(=O)[C@@H]5[C@H]3C(=O)N(C(C)CO)[C@@H]4C2=O)cc1 (some centres not stated),0.339,-3.29 (inactive),0.36 (inactive),0.325 (inactive)
CC(C)(C)OC(=O)CC[C@]1(C(=O)NCc2ccccc2)COC(c2ccc(OCCCO)cc2)=N1,-0.561,-5.02 (inactive),0.0879 (inactive),0.166 (inactive)
COC(=O)C1=CC(c2ccc(CO)cc2)=CC(C2CC2)N(C)C=C1C(=O)OC (configuration not stated),-0.591,-8.22 (active),-0.516 (inactive),-0.732 (inactive)
C=CCN1C(=O)[C@]2(O[C@H](CCn3cc([C@H](O)c4ccccc4)nn3)[C@@H]([Si](C)(C)c3ccc(OC)cc3)[C@@H]2C)c2cc(N3CCOC3=O)ccc21,-2.91,-4.64 (inactive),-1.73 (inactive),-1.22 (inactive)
C=CC[C@@]1(C(=O)NCc2ccccc2)N=C(c2ccc(OCCCO)cc2)O[C@@H]1c1ccccc1,-2.24,-6.13 (inactive),-0.762 (inactive),-0.974 (inactive)
COc1ccc([Si](C)(C)[C@H]2[C@H](CC(=O)N(CCO)Cc3ccccc3)O[C@@]3(C(=O)N(Cc4cccc(N5C(=O)COc6ccccc65)c4)c4ccccc43)[C@@H]2C)cc1,-2.28,-1.15 (inactive),-0.567 (inactive),0.722 (inactive)
CC(C)C(=C=CC[C@H](O)c1ccc(OCCO)cc1)C[C@H](O)COCc1ccccc1,-2.65,-4.06 (inactive),-0.0011 (inactive),0.313 (inactive)
O=C1c2ccccc2[C@](Cc2ccccc2I)(C(=O)O)[C@H](c2ccc(CO)cc2)N1Cc1ccccc1Cl,0.303,-4.18 (inactive),-0.679 (inactive),-0.559 (inactive)
COC(=O)C1=CC(CCCO)=CC(C2CC2)N(Cc2cc3c(cc2Br)OCO3)C=C1C(=O)OC (configuration not stated),-0.963,-4.63 (inactive),-0.203 (inactive),-0.201 (inactive)
CCOC(=O)C[C@H]1[C@H](OC(=O)c2ccc(-c3ccccc3)cc2)[C@@H](NC(=O)c2ccccc2)c2cc(OCCCO)ccc2N1C(=O)c1ccccc1,-1.21,-0.959 (inactive),-1.04 (inactive),-0.361 (inactive)

SMILES,z-score [1],z-score [2],z-score [3],z-score [4]
COc1ccc([Si](C)(C)[C@@H]2[C@@H](CC(=O)N3CCC[C@H]3CO)O[C@]3(C(=O)N(Cc4ccc(N5CCC5=O)cc4)c4ccccc43)[C@H]2C)cc1,-0.0482,-2.83 (inactive),-0.245 (inactive),0.476 (inactive)
C[C@@H](OCc1ccccc1)C1NC(=O)[C@@]23C(=O)N[C@@H](Cc4ccccc4)C2[C@H](C)[C@@]2(C)O[C@H]2C3/C=C/C/C=C\CNC(=O)[C@@H]2CCCN2C1=O (some centres not stated),-2.58,-7.05 (inactive),0.0938 (inactive),0.427 (inactive)
CCOC(=O)C[C@H]1[C@H](OC(=O)c2ccc(C(=O)c3ccccc3)cc2)[C@@H](NC(=O)Cc2ccc(OC)cc2)c2cc(OCCCO)ccc2N1C(=O)Cc1ccc(OC)cc1,-0.283,-2.01 (inactive),0.0944 (inactive),0.0944 (inactive)
CO[C@H]1O[C@H](CO)[C@@H](OC(=O)Nc2ccccc2)[C@H](OC(=O)Nc2ccc3c(c2)OCO3)[C@H]1OC(=O)Nc1ccc2c(c1)OCO2,-2.2,-7.83 (inactive),-0.935 (inactive),-0.967 (inactive)
COc1ccc([Si](C)(C)[C@H]2[C@H](CC(=O)N3Cc4ccccc4C[C@H]3CO)O[C@@]3(C(=O)N(Cc4cccc(N5C(=O)COc6ccccc65)c4)c4ccccc43)[C@@H]2C)cc1,-2.22,-1.82 (inactive),-0.558 (inactive),-0.221 (inactive)
CO[C@H]1O[C@H](CO)[C@@H](OC(=O)CCc2ccccc2)[C@@H]2OC(=O)[C@H](Cc3ccccc3)C/C=C/C[C@@H](Cc3ccccc3)C(=O)O[C@@H]12,-1.58,-2.71 (inactive),-0.527 (inactive),-0.474 (inactive)
O=C1c2ccccc2C(=O)c2cc([C@H]3Oc4ccccc4S(=O)(=O)N4CCC[C@@H]34)ccc21,-1.27,-3.19 (inactive),-0.4 (inactive),-0.252 (inactive)
COCCOC(=O)N1C(=O)[C@@]2(c3cc(C#CC4(O)CCCCCC4)ccc31)[C@H](C(=O)NC[C@H](O)c1ccccc1)[C@H]1C(=O)O[C@H](c3ccccc3)[C@H](c3ccccc3)N1[C@@H]2c1ccccc1OCCO,-2.11,-0.371 (inactive),0.462 (inactive),0.992 (inactive)
CC(C)[C@@H](C(=O)O)n1cc(-c2ccccn2)nn1,-0.461,-1.37 (inactive),-0.0368 (inactive),-0.0613 (inactive)
CO[C@H]1O[C@H](CO)[C@@H](OC(=O)Nc2ccccc2)[C@H](OC(=O)Nc2ccccc2-c2ccccc2)[C@@H]1OC(=O)Nc1ccccc1-c1ccccc1,-2.3,-1.96 (inactive),-0.515 (inactive),-0.367 (inactive)
COCCOC(=O)N1C(=O)[C@@]2(c3ccccc31)[C@H](C(=O)Nc1nc3ccccc3s1)[C@H]1C(=O)O[C@H](c3ccccc3)[C@H](c3ccccc3)N1[C@@H]2c1ccc(O)cc1,0.112,0.895 (inactive),-0.2 (inactive),0.3 (inactive)
C=CCC(OC(C)=O)[C@@H]1[C@@H](N(Cc2cccc3ccccc23)C(=O)Cc2ccc(OC)cc2)c2cc(OCCCO)ccc2N1C(=O)Cc1ccc(OC)cc1 (some centres not stated),-2.1,-2.18 (inactive),0.162 (inactive),0.268 (inactive)
CC(C)C[C@@H]1NC(=O)[C@@]23C(=O)N[C@@H](Cc4ccccc4)C2[C@H](C)[C@@]2(C)O[C@H]2C3/C=C/CC/C=C/CNC(=O)[C@@H](C)NC1=O (some centres not stated),-2.13,-4.78 (inactive),-0.0396 (inactive),0.292 (inactive)
COCCOC(=O)N1C(=O)[C@@]2(c3cc(C#CC4(O)CCCCCC4)ccc31)[C@H](c1ccccc1OCCO)N1[C@H](c3ccccc3)[C@H](c3ccccc3)OC(=O)[C@H]1[C@@H]2C(=O)Nc1nc2ccccc2s1,-1.67,4.08 (inactive),-0.201 (inactive),-0.38 (inactive)
CC(C)(C)OC(=O)CC[C@@]1(C(=O)N2CCOCC2)N=C(c2ccc(OCCCO)cc2)O[C@@H]1c1ccccc1,-1.19,-4.03 (inactive),-0.31 (inactive),-0.323 (inactive)
C/C=C/[C@@H](CCn1cc(CCO[Si](C(C)C)(C(C)C)C(C)C)nn1)[Si](C)(C)c1ccc(OC)cc1,-0.84,-5.56 (inactive),-0.233 (inactive),0.122 (inactive)
CO[C@H]1O[C@H](CO)[C@@H](OC(=O)Nc2ccccc2)[C@H](OC(=O)Nc2ccccc2-c2ccccc2)[C@H]1OC(=O)Nc1ccccc1-c1ccccc1,-1.81,-3.12 (inactive),-0.796 (inactive),-0.793 (inactive)
Cc1ccc(S[C@]2(C(=O)NC3CC3)CC(=O)N(Cc3ccccc3C(F)(F)F)[C@@H]2c2ccc(CO)cc2I)cc1,-0.215,-1 (inactive),0.104 (inactive),0.576 (inactive)
CC(C)N1C(=O)c2ccccc2[C@@H](C(=O)NCc2ccccc2)[C@@H]1c1ccc(CO)cc1,-0.3,-0.468 (inactive),-0.67 (inactive),-0.869 (inactive)
